# Legend:
# [1] = target: Nucleosome assembly protein 1-like 1 (UniProt P55209); test: cross-link between two proteins; cross-linking mass spectrometry
# [2] = target: Small ribosomal subunit protein uS11 (UniProt P62263); test: as above
# Chain of UniProt P55209 (P55209 whole entry): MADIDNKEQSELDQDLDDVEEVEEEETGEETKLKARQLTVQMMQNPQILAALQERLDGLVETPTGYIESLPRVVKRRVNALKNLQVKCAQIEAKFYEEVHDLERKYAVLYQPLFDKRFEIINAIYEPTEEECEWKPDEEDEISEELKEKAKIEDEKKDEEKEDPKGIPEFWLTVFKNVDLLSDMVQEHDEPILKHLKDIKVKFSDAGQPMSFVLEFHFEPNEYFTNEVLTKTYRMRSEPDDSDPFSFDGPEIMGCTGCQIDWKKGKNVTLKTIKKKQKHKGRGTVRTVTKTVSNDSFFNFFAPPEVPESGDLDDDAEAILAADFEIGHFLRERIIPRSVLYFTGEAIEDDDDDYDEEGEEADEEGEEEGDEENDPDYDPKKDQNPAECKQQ
substance,measurement,setting,value
"60 kDa heat shock protein, mitochondrial, P10809",listed as a hit,[1],yes
same,listed as a hit,[2],yes

# Reference: paper PMC7010328
